# Most compounds without a hit are left out; they make up all but 19% or so of the library.
# DT40 TDP1 CPT – growth inhibition of DT40 Tdp1-/-;hTDP1 cells with camptothecin (screen for TDP1 inhibitors). chicken DT40 Tdp1-/-;hTDP1 cells + 20 nM CPT, ATP luminescence, 48 h. Potency, µM (titrated, usually from 46.2 µM), for inactives: at the top dose activity change, negative = growth inhibition, hits mostly inhibitors. actives 12% (n = 420,000). AID 686979; note: potency is the fitted concentration of half-maximal effect; nearly all actives have a fitted effect of over 55% in size
#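 Chicken DT40 Tdp1-/- cells complemented with human TDP1, 400 cells/well, exposed to compounds plus 20 nM camptothecin for at least 48 h at 37 C; viability read as ATP content by CellTiter-Glo luminescence.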
# HT1080 IDH1KD tx – HT-1080 IDH1 knockdown cell toxicity (counter line) | HT-1080 IDH1 knockdown viability, ATP luminescence, 48 h | Potency, µM (top dose mostly 46.1 µM), without a hit: at the highest dose activity, negative = toxicity, usual class: cytotoxic | actives 2% (n = 360,000);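 note: potency is the fitted concentration of half-maximal effect; 0% = DMSO wells and -100% = cell-free medium wells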
#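 Cytotoxicity counter-line: IDH1KD HT-1080, 48 h, CellTiter-Glo. Curves classed by r2, magnitude and activity.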
# HT1080-NT tox – kills 2HG-producing HT-1080-NT fibrosarcoma cells; HT-1080-NT fibrosarcoma viability, CellTiter-Glo ATP luminescence, 48 h; Potency, µM (titrated, usually from 46.1 µM), for the others: at the highest dose activity, negative = less viability, usual class: cytotoxic; actives 1.6% (n = 360,000);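 note: NT is the 2HG producing partner of a matched IDH1 knockdown line; potency is the fitted concentration of half-maximal effect; 0% = DMSO-treated cells and -100% = media-only wells without cells; nearly all actives have a fitted effect of over 55% in size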
#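 Read-out is CellTiter-Glo luminescence after 10 minutes at room temperature, following 48 hours' compound treatment of HT-1080-NT cells (750 cells/well, RPMI, 5% FBS, 37 degrees C).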
# DT40 TDP1 no CPT – qHTS for Inhibitors of human tyrosyl-DNA phosphodiesterase 1 (TDP1): qHTS in cells in absence of CPT; actives 15% (n = 420,000); DT40 Tdp1-/- hTDP1 cells, no CPT, ATP luminescence, 48 h; AID 686978, 2013; Potency, µM (series often up to 46.2 µM), without a hit: at the highest dose activity change, negative = growth inhibition, hits mostly inhibitors; note: potency is the fitted concentration of half-maximal effect; nearly all actives have a fitted effect of over 55% in size
#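 Compound effects on proliferation are scored in DT40 Tdp1-/-;hTDP1 cells in the absence of CPT. ATP levels (CellTiter-Glo luminescence) are recorded after a ≥48 hr, 37 °C incubation.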
# IL1B secr inh – inhibitors of inflammasome signaling (IL-1 beta secretion) | actives 4.7% (n = 360,000) | AID 743279 | THP-1 LPS/ATP IL-1B secretion, AlphaLISA, 16 h; active compounds read low | activity change, % at 57.5 µM; in the data active = activity change below about -50%; inconclusive = mostly about -30% to -49%
#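 Secreted IL-1B measured by AlphaLISA bead assay after 16 h compound exposure of THP-1 cells; compounds (final up to 57.5 uM) added 1 h before LPS (250 ng/mL) and ATP (1.25 mM) stimulation; lower signal means less secretion.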
# Active calls of the source: *; i = inactive; u = inconclusive; x = no result given; [ ] = another dose, or the depositor's remark. Unless noted, calls come from the whole dose curve; as a rule, active = well fitted curve in the direction sought with a large enough effect; inconclusive = small, poorly fitted or top-dose-only effect, or another doubt; inactive = no such curve, though single readings can be large; an effect the other way counts as inactive or inconclusive. Unless noted, % is set by controls: 0 for no effect and ±100 for the full control effect.
SMILES,DT40 TDP1 CPT,HT1080 IDH1KD tx,HT1080-NT tox,DT40 TDP1 no CPT,IL1B secr inh
Cc1ccc(C(=O)NCCN2C3=NC[C@H](Cc4ccc(O)cc4)N3C[C@H]2Cc2ccc(O)cc2)cc1Br,u,2.0%,2.1%,16.4µM*,3.2
O=C(/C=C/c1ccc2c(c1)OCO2)c1ccc[nH]1,23.5%,-1.6%,-10.3%,u,-94.7*
Cc1nc2c(OCc3ccc(C(F)(F)F)cc3)cccn2c1N(C)Cc1cccs1,u,25.9µM*,u,u,-83.9*
CC(C)CN=c1cc(-c2ccccc2)oc2ccc(Cl)cc12,u,u,u,u,-27.4
CC(C(=O)Nc1ccccc1-c1ccccc1)N1CCN(Cc2ccccc2)CC1 (configuration not stated),u,-8.9%,-14.2%,u,-53.9*
COC(=O)N/N=C/c1cc(N=Nc2ccccc2Cl)ccc1O,u,-22.2%,-14.9%,u,u
CC(C(=O)NCC1CCCCC1)N(C)Cc1ccc(Cl)cc1 (configuration not stated),u,-16.2%,-17.0%,18.4µM*,-22.8
COc1cccc(OC2(C)CCN(Cc3ccc(-c4ccccn4)cc3)C2)c1 (configuration not stated),20.6µM*,-24.3%,-26.4%,u,-11.7
N#CC1(Cc2ccc(Cl)cc2)c2ccccc2C=CN1C(=O)c1ccccc1 (configuration not stated),u,-12.6%,0.0%,18.4µM*,19.7
Cn1c(C(=O)N2CCCC(C(=O)N3CCN(C(=O)c4ccco4)CC3)C2)cc2sccc21 (configuration not stated),14.6µM*,-10.5%,-3.1%,u,-2.3
C[C@H](NC(=O)c1[nH]cnc1C(=O)Nc1ccc(Cl)cc1)c1ccccc1,u,u,u,u,-24.1
CCOC(=O)c1sc(NC(=O)c2ccccc2)cc1C,u,-19.5%,-16.2%,u,u
CCOC(=O)C1CCCN(C(=O)c2cc(F)ccc2C)CC1 (configuration not stated),9.7%,15.3%,-1.8%,0.3%,3.3
CCOc1ccccc1C(=O)Nc1ccc(S(=O)(=O)N2CCN(C)CC2)cc1,u,0.7%,-1.6%,-15.5%,4.1
CCOC(=O)c1ccc(N2CCN(c3cc(C)ccc3C)CC2)c(N)c1,14.6µM*,-0.9%,1.1%,16.4µM*,-13.3
CCOC(=O)N1CCC(NC(=O)c2cc3c(-c4ccccc4F)nn(C)c3s2)CC1,13µM*,9.7%,-5.5%,8.2µM*,19.0
Cc1cccc(Sc2c([N+](=O)[O-])ncn2C)n1,-5.0%,1.5%,-0.6%,-15.1%,0.0
O=C(C[n+]1cccc2cc(Cl)ccc21)c1ccc2ccccc2c1,5.01µM*,x,x,3.98µM*,x
O=C(Nc1ncc(Cc2ccccc2Cl)s1)C1=NCCN1,20.6µM*,u,u,u,28.7
COCc1nc2oc3ccccc3c(=O)c2cc1C(=O)OC,-2.2%,19.0%,7.4%,-1.3%,-28.6
COCCNc1nc(Nc2ccc(C(=O)OC)cc2)c2sccc2n1,11.6µM*,u,-25.2%,16.4µM*,19.4
CC(=O)Nc1ccc(NC(=O)c2cc(-c3ccc(C)c(C)c3O)n[nH]2)cc1,-29.0%,-0.4%,-5.0%,-19.6%,u
CN(C)c1ccc(CNC(=O)CCCn2ccc3cc(S(=O)(=O)N4CCCC4)ccc32)cc1,u,x,x,18.4µM*,x
CCOC(=O)c1nc(N2CCN(C(=O)OCC)CC2)c2c3c(sc2n1)CCCC3,16.4µM*,10.3%,-3.9%,25.9µM*,-17.1
O=C(CSc1nc(-c2ccco2)cc(C(F)(F)F)n1)Nc1ccc(C(=O)N2CCCCC2)cc1,7.31µM*,0.4%,0.2%,6.51µM*,7.2
SMILES,DT40 TDP1 CPT,HT1080 IDH1KD tx,HT1080-NT tox,DT40 TDP1 no CPT,IL1B secr inh
COCc1c(C(=O)OC)nnn1-c1ccc(C(F)(F)F)cc1[N+](=O)[O-],18.4µM*,16.3%,18.0%,-9.8%,-72.3*
Cc1ccc(CNC(=O)CSc2nc3ccsc3c(=O)n2Cc2ccccn2)cc1,-1.0%,0.2%,4.8%,-13.9%,1.4
COc1ccc(C(=O)Nc2ccc(CN3CCOCC3)cc2)cc1Br,-1.9%,-15.0%,-5.0%,-2.8%,u
COc1ccc(-c2nc(N)ncc2-c2ccccc2OC)c(O)c1,u,-2.9%,-2.3%,-23.3%,u
Cc1ccc(CNC(=O)CCc2nc3cccnc3n2Cc2ccccc2)cc1,14.6µM*,x,x,u,x
Cc1cc(C)cc(N2CCn3c2nc2c3c(=O)n(Cc3c(F)cccc3Cl)c(=O)n2C)c1,14.4%,x,x,3.7%,x
Cc1ccccc1-c1csc(C(C)(O)c2ccc(F)c(F)c2)n1 (configuration not stated),u,u,-21.0%,u,13.2
C=C(C)c1cccc(C(C)(C)NC(=O)Nc2ccc3[nH]c(=O)[nH]c3c2)c1,-25.0%,1.2%,-2.4%,-14.5%,-20.6
O=C(c1cc(F)c(F)cc1Cl)N1CCN(S(=O)(=O)c2cccs2)CC1,-15.7%,6.5%,11.6%,-17.4%,-11.5
COC(=O)c1cc2sccc2n1Cc1ccccc1,-7.0%,x,x,-14.7%,x
COc1cccc2c1C(=O)c1c(O)c3c(c(O)c1C2=O)C[C@@](O)(C(C)=O)C[C@@H]3O[C@H]1C[C@H](N)[C@H](O)[C@H](C)O1,0.0206µM*,0.146µM*,0.0731µM*,0.0058µM*,-110.2*
Cc1[nH]n(-c2ccccc2)c(=O)c1C(c1cc(Cl)ccc1O)c1c(C)[nH]n(-c2ccccc2)c1=O,-19.2%,x,x,u,x
COc1ccc2[nH]c3c(NCCCOC(C)C)ncnc3c2c1,u,u,u,u,-66.5*
COc1cccc(C(=O)COC(=O)c2cc(-c3cccs3)nc3ccccc23)c1,u,x,x,16.4µM*,x
O=C(NCc1nc2ccccc2[nH]1)C1=C[C@H](c2ccc(C(F)(F)F)cc2)C[C@H](OCCCCO)O1,u,-5.5%,-2.3%,u,-20.3
N/C(=N\c1nc2ccccc2o1)NC(=O)c1ccccc1Br,u,2.2%,14.2%,16.4µM*,33.7
Cc1nnc(N2CCN(c3ccccc3)CC2)c2c1nnn2Cc1ccc(F)cc1,16.4µM*,x,x,u,x
CCCCc1ccc(NC(=O)CSc2nnc3[nH]c(=O)cc(C)n23)cc1,-1.6%,x,x,-8.4%,x

# Screening results as filed in PubChem BioAssay.
